Source: PubChem BioAssay
The list is not random: actives were taken first. Their share in the collection is about 3.7%.
ClpP mod: qHTS Assay for Activators of ClpP; purified B. subtilis ClpP, FRET peptide cleavage, 20 min; Potency, µM (titrated, usually from 57.5 µM); hit rate 1.9% among 340,000; active means well fitted falling curve with a large enough effect; inconclusive means small, poorly fitted or top-dose-only effect; inactive means no such curve, though single readings can be large or run the other way; further: the source files actives as falling curves though it sought activators and does not explain the sign; nearly all actives have a fitted effect of over 65% in size
Target sequence (P80244 whole entry, looked up): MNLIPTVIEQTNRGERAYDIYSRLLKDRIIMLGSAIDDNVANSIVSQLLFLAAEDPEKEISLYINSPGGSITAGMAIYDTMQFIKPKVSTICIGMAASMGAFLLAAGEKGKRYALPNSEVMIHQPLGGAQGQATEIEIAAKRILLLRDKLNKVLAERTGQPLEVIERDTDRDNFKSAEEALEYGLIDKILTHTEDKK
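Purified B. subtilis ClpP, 10 microg/mL final in Tris/HCl pH8 with KCl, BSA, glycerol and Tween-20, cleaved an Abz/nitrotyrosine-quenched decapeptide. Fluorescence (ex 320, em 430) was read at 0 and 20 min at room temperature. Delta was normalized to 5.8 microM ADEP and DMSO/no-enzyme controls.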
A549 viability: Nrf2 qHTS screen for inhibitors: counterscreen for cytotoxicity. A549 ARE-Fluc cells, CellTiter-Fluor viability, 18-24 h. Potency, µM (titrated, usually from 46 µM), hits mostly inhibitors. hit rate 0.16% among 390,000. AID 504648, 2011
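Cytotoxicity counterscreen: CellTiter-Fluor fluorescence was measured in A549 ARE_Fluc cells after 18-24 h of compound exposure in a concentration series. The subsequent BugLite luminescent read reports ARE-luciferase activity.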
miR-21 act: qHTS Assay for Modulators of miRNAs and/orActivators of miR-21 | HeLa miR-21 FLuc reporter, luciferase, 48 h | Potency, µM (series often up to 38.3 µM), most hits filed as activators | 340,000 tested, under 10 active;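 further: miR-21 action dims this reporter so a rising signal means less miR-21 action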
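Compounds were titrated across several concentrations (up to approximately 40 uM) and incubated 48 hours with HeLa miR-21-FLuc reporter cells (miR-21 target sequence downstream of FLuc, endogenous miR-21). Readout was firefly luciferase luminescence after lytic detection reagent.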
p53 reactivator: qHTS assay for re-activators of p53 using a Luc reporter. H1299 p53-A138V BP100-luciferase reporter, luminescence, 24 h. hit rate 0.063% among 320,000. Potency, µM (series often up to 92.2 µM), actives largely listed as activators; further: nearly all actives have a fitted effect of over 45% in size
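p53-null H1299 cells stably carrying temperature-sensitive p53-A138V and a BP100-luciferase reporter were pinned with compounds (4-point, 1:5 series) and held 24 hrs at 37 deg C. Luminescence was read 10 min after detection reagent.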
Nrf2 block: Nrf2 qHTS screen for inhibitors; A549 ARE-Fluc reporter, luciferase luminescence, 18-24 h; hit rate 2.1% among 360,000; AID 504444, 2011; Potency, µM (top dose mostly 46 µM), actives largely listed as inhibitors; further: nearly all actives have a fitted effect of over 60% in size
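Concentration-response testing used A549 ARE_Fluc cells at 5000 cells/well. Following an 18-24 h compound incubation, viability was read by fluorescence (Ex 405/Em 525) and luciferase output by luminescence.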
Nrf2 activator: qHTS of Nrf2 Activators; hit rate 0.31% among 410,000; AID 624171, 2012; AREc32 ARE-luciferase reporter (MCF7-derived line), luminescence, 24 h; Potency, µM (series often up to 46.1 µM), usual class: activators; further: nearly all actives have a fitted effect of over 65% in size
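For detection, Steady-Glo was added and plates sat 30 min at RT; before that, AREc32_Fluc cells grown overnight in OPTI-MEM/5% FBS had been treated with 23 nL compound for 24 hr at 37 deg C.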
Of the large screens only hits and unclear results are named; the others gave an inactive call. Unless noted, the call rests on the fitted dose curve; in most records, active means well fitted curve in the direction sought with a large enough effect; inconclusive means small, poorly fitted or top-dose-only effect, or another doubt; inactive means no such curve, though single readings can be large; an effect the other way counts as inactive or inconclusive.

CCOC(=O)c1[nH]c2ccc(OC)cc2c1NC(C)=O	ClpP mod 25µM
CC(CNC(=O)Cn1c(-c2cccs2)cc2ccccc21)c1ccccc1 (stereo not given)	ClpP mod 16µM, Nrf2 block inconclusive (no result: p53 reactivator)
CCc1ccccc1Nc1ncnc2c1cnn2-c1ccc(Cl)cc1	ClpP mod 32µM (no result: p53 reactivator, Nrf2 block)
CN(C(=O)COC(=O)c1ccccc1NC(=O)c1ccco1)C1CCS(=O)(=O)C1 (stereo not given)	none (no result: ClpP mod)
CC1(C)CC(=O)C(C2C3=C(CC(C)(C)CC3=O)Oc3c(Br)cc(Br)cc32)=C(O)C1 (stereo not given)	A549 viability inconclusive, Nrf2 block 23.1µM
O=C(CSc1nnc(CNC(=O)c2ccccc2F)n1-c1ccccc1)Nc1ccccc1F	none (no result: p53 reactivator)
CC(C)CCN(Cc1ccco1)C(=O)c1cc2c(s1)-c1ccccc1OC2	Nrf2 block inconclusive (no result: p53 reactivator)
CC1CCc2cc(F)ccc2N1C(=O)CSc1nnc2c(n1)[nH]c1ccc(F)cc12 (stereo not given)	A549 viability inconclusive, Nrf2 block 20.6µM
Cc1ccc(C)c(CS(=O)(=O)c2cn(CC(=O)N(C(C)C)C(C)C)c3ccccc23)c1	none (no result: p53 reactivator)
COC(=O)c1ccc(CSc2nc3ccccc3[nH]2)o1	none
O=C(c1ccc2c(c1)N(Cc1cccc(Cl)c1)C(=O)c1ccccc1S2=O)N1CCC(Cc2ccccc2)CC1 (stereo not given)	none (no result: p53 reactivator, Nrf2 block)
CCc1c(C)[nH]c2nc3ccccc3n2c1=O	ClpP mod 28µM
COc1ccc(S(=O)(=O)N2CCCCC2)cc1NC(=O)Cc1cccc(C(F)(F)F)c1	none (no result: miR-21 act)
COc1cc(N=Nc2ccc3ccccc3c2)ccc1O	none (no result: p53 reactivator)
COc1cc2c(cc1OC)CN(C(=O)CCCOc1ccc(Cl)cc1Cl)CC2	Nrf2 block 18µM
CCOc1cc(/C=C(\C#N)C(=O)Nc2ccc(C)cc2)ccc1OCc1cc(=O)n2nc(CC)sc2n1	none (no result: p53 reactivator)
COCCCNC(=O)c1ccc(-n2c(-c3ccccc3)cc3c2CCCCC3)cc1	Nrf2 block inconclusive, Nrf2 activator inconclusive (no result: p53 reactivator)
O=C1Cc2cc(S(=O)(=O)N3CCN(c4ccc(Cl)cc4)CC3)ccc2N1	none (no result: ClpP mod, miR-21 act, p53 reactivator, Nrf2 activator)
C=CCN=c1scc(-c2ccc3c(c2)NC(=O)CO3)n1/N=C(\C)c1ccccn1	A549 viability inconclusive, Nrf2 block 16.4µM (no result: ClpP mod)
CCOc1ccc(CCNC(=O)Cn2c(-c3cccs3)cc3ccccc32)cc1	ClpP mod inconclusive (no result: p53 reactivator)
O=c1nc2c(-c3ccc(F)cc3Cl)n[nH]n2c2ccccc12	Nrf2 activator inconclusive (no result: p53 reactivator, Nrf2 block)
CCCCn1c(N)c(N(CCC(C)C)C(=O)c2ccccc2C)c(=O)[nH]c1=O	none (no result: ClpP mod)
COc1ccc(/C=C2\SC(=O)NC2=S)cc1OC	A549 viability 11.6µM, p53 reactivator inconclusive, Nrf2 block inconclusive, Nrf2 activator inconclusive
CN(C)c1ccc(CNC(=O)Cn2c(-c3cccs3)cc3cc(Cl)ccc32)cc1	ClpP mod 25µM (no result: p53 reactivator)
CCN(CC)S(=O)(=O)c1ccc2nc(NC(=O)c3cccnc3)sc2c1	none (no result: p53 reactivator, Nrf2 block)
CCN(CC)S(=O)(=O)c1ccc(C)c(NC(=O)COc2ccc3c(C)cc(=O)oc3c2)c1	ClpP mod 25µM
C=C1NN(CC2CC2)C(=O)N1c1ccc(OCc2ccccc2)cc1	none (no result: A549 viability, miR-21 act, p53 reactivator, Nrf2 block, Nrf2 activator)
COc1ccc(C/C(N)=N/n2cnnc2)cc1	none
COc1ccc(OC)c(CNC(=O)c2c(C)oc3ncn(CC(C)C)c(=O)c23)c1	none (no result: p53 reactivator)
COC(=O)C1=CN(C2CC2)C=C(C(=O)OC)C1c1ccc(C(=O)OC)cc1	ClpP mod 31.6µM, A549 viability inconclusive
COCc1ccc(-c2c(-c3ccc(OC)cc3)oc(=O)c3cc(OC)c(OC)cc23)cc1	ClpP mod 32µM, p53 reactivator inconclusive (no result: miR-21 act)
COc1ccc(Br)cc1CC1C(=O)Nc2ccccc21 (stereo not given)	Nrf2 block 7.3µM (no result: p53 reactivator)
Cc1nnc(N2C(=O)c3cccc4cccc(c34)C2=O)s1	ClpP mod 28µM
CCNC(=S)N1CCN(c2nc(-c3ccc(F)cc3)cs2)CC1	Nrf2 block 18µM (no result: p53 reactivator)
